Assay results from PubChem BioAssay (NCATS).
Results filed as inconclusive are left out. Unmarked numbers belong to inactive results. Calls of active or inactive are those of the source. The call rests on the fitted dose curve; in most records, active means well fitted inhibition curve with a large enough effect; inconclusive means small, poorly fitted or top-dose-only effect; inactive means no such curve, though single readings can be large or run the other way.

System: Zika virus NS2B-NS3 protease (linked construct)
Assay: Primary screen NINDS Rhodamine qHTS for Zika virus inhibitors (AID 1347160); further: nearly all actives have a fitted effect of over 55% in size
Conditions: purified NS2B-NS3 protease, Rhodamine110 substrate fluorescence; series mostly up to 57.1 µM; activity change, negative = inhibition: at the top concentration
In short: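 Aprotinin served as in-plate control. Conditions: 25 nM linked NS2B-NS3, pH 8.0 Tris buffer, titrated compounds, 15 min preincubation and 15 min reaction with 1.5 microM Rhod110 substrate at room temperature.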
On the % scale 0 is the no-effect control and ±100 the full control effect.

Structure (SMILES)	activity change, negative = inhibition	outcome
COc1cc(C2OC(c3ccc(OC)c(OC)c3)C(C)C2C)ccc1O (stereo unspecified)	-4.73% [at 33.1 µM]	–
O=S(=O)(c1ccc(Cl)cc1)N1CCN(c2ccnc3cc(Cl)ccc23)CC1	-1.72%	–
O=c1[nH]c2cccc(N3CCN(Cc4ccc(-c5ccccc5)cc4)CC3)c2o1	-3.84%	–
COc1cc(O)c2c(c1)/C=C/C[C@H](O)[C@H](O)C(=O)/C=C\C[C@H](C)OC2=O	–	inactive
C=C1[C@H]2CC[C@H](C(=O)O)[C@@]23CC[C@H](C3)C1(C)C	-4.33%	–
COc1cc(C(N)=O)nc(-c2ccccn2)c1O	–	inactive
CC(/C=C/C(=O)NO)=C\[C@@H](C)C(=O)c1ccc(N(C)C)cc1	-7.11%	–
O=C(NCC1(c2nc(-c3ccccc3)cs2)CCOCC1)c1cccc(-c2noc(C(F)(F)F)n2)c1	-13.3%	–
C/C(=C\Cc1c(O)c(Cl)c(C)c(C=O)c1O)CC/C=C(\C)[C@H]1CC(=O)C(C)(C)O1	-18.2% [at 33.1 µM]	–
CC(C)c1cccc(C(C)C)c1NC(=O)Nc1ccc(Sc2ccc([N+](=O)[O-])cc2)cc1	-3.66%	–
CCOC(=O)C1=Cc2ccc(C(F)(F)C(F)(F)F)cc2N=C(N)C1	31%	–
